For 37 compounds, inhibition results are on record in ChEMBL document CHEMBL5606458, “ASAP - ZIKV NS2B-NS3 protease fluorescence single point” (2024).

This test deals with Nonstructural protein 3 (Zika virus) (UniProt A0A024AXB9).
Where [1] appears, read: PRVABC59, Concentration 15.0 uM, Number of replicates 1.0.
The mark [2] stands for this setting: PRVABC59, Concentration 50.0 uM, Number of replicates 1.0.

Each structure is given as a SMILES string. Among all 2,700 compounds or so, about 160 (5.9%) showed an effect of 50% or more. Only a selection was taken, and strong results are over-represented in it overall.

Sequence of Nonstructural protein 3 (Zika virus) (A0A024AXB9 as listed by the source): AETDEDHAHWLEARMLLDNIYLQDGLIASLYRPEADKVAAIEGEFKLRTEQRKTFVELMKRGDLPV

With `CC(=O)Nc1ccc(NC(=O)c2cc(Cl)ccc2NS(=O)(=O)c2ccc(Oc3ccccc3Cl)cc2)c(C(F)(F)F)c1`, under setting [1], the inhibition was 23.4%. The same measure, in the same setting: in the case of `O=C(Nc1cc(Br)ccc1F)c1cc(Cl)ccc1NS(=O)(=O)c1ccc(Oc2ccccc2Cl)cc1` it was 24.4%; in that of `COc1ccc(NC(=O)c2cc(Cl)ccc2NS(=O)(=O)c2ccc(Oc3ccccc3Cl)cc2)cc1C(F)(F)F`, 51.3%; in that of `COc1ccc(-c2cc(NC(=O)c3cc(Cl)ccc3NS(=O)(=O)c3ccc(Oc4ccccc4Cl)cc3)[nH]n2)cc1`, 57.5%. For `COc1cc(NC(=O)c2cc(Cl)ccc2NS(=O)(=O)c2ccc(Oc3ccccc3Cl)cc2)cc(OC)c1`, the inhibition under setting [1] is 24.1%. On to `Cc1ccc(NC(=O)c2cc(Cl)ccc2NS(=O)(=O)c2ccc(Oc3ccccc3Cl)cc2)cc1Br`, for which the inhibition under setting [1] was found to be 43.3%. On the same count and under the same terms, as for `O=C(Nc1ccc(Br)cc1O)c1cc(Cl)ccc1NS(=O)(=O)c1ccc(Oc2ccccc2Cl)cc1`, the figure is 58.9%; as for `O=C(Nc1ccc(F)c(Br)c1)c1cc(Cl)ccc1NS(=O)(=O)c1ccc(Oc2ccccc2Cl)cc1`, 48.7%; as for `COc1ccc(Cl)c(NC(=O)c2cc(Cl)ccc2NS(=O)(=O)c2ccc(Oc3ccccc3Cl)cc2)c1`, 25.8%. Regarding `COc1cc(NC(=O)c2cc(Cl)ccc2NS(=O)(=O)c2ccc(Oc3ccccc3Cl)cc2)ccc1Br`, the inhibition under setting [1] worked out at 60.4%. On the same count and under the same terms, as for `O=C(Nc1cccc(Cl)c1Br)c1cc(Cl)ccc1NS(=O)(=O)c1ccc(Oc2ccccc2Cl)cc1`, the figure is 25.4%; as for `O=C(Nc1ccc(Br)c(C(F)(F)F)c1)c1cc(Cl)ccc1NS(=O)(=O)c1ccc(Oc2ccccc2Cl)cc1`, 29.1%. Consider `O=Cc1ccc(N2CCC(C(=O)Nc3ccc(-n4cccn4)cc3)CC2)cc1`, for which the inhibition under setting [2] was 21.4%. `Cn1cc(NC(=O)c2ccccc2-c2ccc(C(=O)O)nc2)cn1`: the inhibition is -1.15% (PRVABC59, Concentration 49.5 uM, Number of replicates 2.0, Standard deviation 2.4498358087391408 %); -0.876% (PRVABC59, Concentration 99.01 uM, Number of replicates 2.0, Standard deviation 1.6656005687321722 %); 3.27% (PRVABC59, Concentration 198.0 uM, Number of replicates 2.0, Standard deviation 2.3203289956835937 %). In the case of `O=C(NCCc1c[nH]c2cccnc12)[C@@]1(c2ccc(F)cc2)CCCNC1`, the inhibition runs as follows: (PRVABC59, Concentration 49.5 uM, Number of replicates 2.0, Standard deviation 1.1099611949443484 %) 2.3%; (PRVABC59, Concentration 99.01 uM, Number of replicates 2.0, Standard deviation 0.8664361984862207 %) -0.092%; (PRVABC59, Concentration 198.0 uM, Number of replicates 2.0, Standard deviation 1.4816570758007732 %) -1.42%. On to `O=C(c1cc(Cl)ccc1NS(=O)(=O)c1ccc(Oc2ccccc2Cl)cc1)N1CCN(C(=O)[C@@H]2CCCO2)CC1`, for which the inhibition under setting [1] was -3.32%.

For `CC(C)c1cccc(C(C)C)c1NC(=O)C1CCN(c2ccc(C=O)cc2)CC1`, the inhibition under setting [2] amounted to 22.1%. Regarding `O=Cc1ccc(N2CCC(C(=O)N3CCC(Cc4ccccc4)CC3)CC2)cc1`, the inhibition under setting [2] is 24.7%. Take `CNC(=O)[C@H]1CCN(S(=O)(=O)c2ccc(Oc3ccccc3Cl)cc2)C1`: the inhibition was determined as 6.33% (PRVABC59, Concentration 49.5 uM, Number of replicates 2.0, Standard deviation 2.3503648629811855 %); 8.32% (PRVABC59, Concentration 99.01 uM, Number of replicates 2.0, Standard deviation 2.692773952478603 %); 5.71% (PRVABC59, Concentration 198.0 uM, Number of replicates 2.0, Standard deviation 0.3043636351088153 %).

`CC(=O)N1CCC(N(C)C(=O)c2cc(Cl)ccc2NS(=O)(=O)c2ccc(Oc3ccccc3Cl)cc2)CC1`: the inhibition under setting [1] was 11.3%.

In the case of `Cc1cc(CO)c2cccc(CC(=O)NCCc3ncc[nH]3)c2n1`, the inhibition came out at 12.5% (PRVABC59, Concentration 49.95 uM, Number of replicates 2.0, Standard deviation 0.020358613704702253 %) and 32.3% (PRVABC59, Concentration 99.9 uM, Number of replicates 2.0, Standard deviation 0.02544995300481825 %). `O=C(Nc1ncc(F)cc1Br)c1cc(Cl)ccc1NS(=O)(=O)c1ccc(Oc2ccccc2Cl)cc1`: the inhibition under setting [1] amounted to 23.4%. On to `COc1cc(Cl)c(C)cc1NC(=O)c1cc(Cl)ccc1NS(=O)(=O)c1ccc(Oc2ccccc2Cl)cc1`, for which the inhibition under setting [1] amounted to 22.4%.

`COc1ncc(NC(=O)c2cc(Cl)ccc2NS(=O)(=O)c2ccc(Oc3ccccc3Cl)cc2)cc1Br`: the inhibition under setting [1] amounted to 67.3%. With `O=C(Nc1ncc(Br)nc1Cl)c1cc(Cl)ccc1NS(=O)(=O)c1ccc(Oc2ccccc2Cl)cc1`, the inhibition under setting [1] worked out at 16.8%. Take `COc1cc(Br)ccc1NC(=O)c1cc(Cl)ccc1NS(=O)(=O)c1ccc(Oc2ccccc2Cl)cc1`: the inhibition under setting [1] was found to be 56.4%. In the case of `O=C(Nc1ncc(Br)cc1O)c1cc(Cl)ccc1NS(=O)(=O)c1ccc(Oc2ccccc2Cl)cc1`, the inhibition under setting [1] is 55.3%. For `COc1ncc(Br)cc1NC(=O)c1cc(Cl)ccc1NS(=O)(=O)c1ccc(Oc2ccccc2Cl)cc1`, the inhibition under setting [1] stood at 22.9%.

`O=C(Nc1cnc(Cl)c(Br)c1)c1cc(Cl)ccc1NS(=O)(=O)c1ccc(Oc2ccccc2Cl)cc1`: under setting [1], the inhibition came out at 23%. Turning to `CCc1cc(Br)ccc1NC(=O)c1cc(Cl)ccc1NS(=O)(=O)c1ccc(Oc2ccccc2Cl)cc1`, under setting [1], the inhibition was found to be 41.5%. On to `COc1ccc(CNC(=O)c2cc(Cl)ccc2NS(=O)(=O)c2ccc(Oc3ccccc3Cl)cc2)cc1F`, for which the inhibition under setting [1] came out at 26.5%. On the same count and under the same terms, in the case of `O=C(c1cc(Cl)ccc1NS(=O)(=O)c1ccc(Oc2ccccc2Cl)cc1)N1CCN(c2ncccn2)CC1` it was 7.48%. Consider `O=Cc1ccc(N2CCC(C(=O)Nc3ccccc3I)CC2)cc1`, for which the inhibition under setting [2] is 24.9%. As to `O=Cc1ccc(N2CCC(C(=O)Nc3ccc(Br)c(Cl)c3Cl)CC2)cc1`, the inhibition under setting [2] amounted to 20.9%. Consider `CC(C)(C)N(C[C@H](O)c1ccc(O)c(CO)c1)C(=O)c1cc(Cl)ccc1NS(=O)(=O)c1ccc(Oc2ccccc2Cl)cc1`, for which the inhibition under setting [1] turned out to be 14.6%.

Turning to `COc1ccccc1OCCCN(C)C(=O)C1CCN(c2ccc(C=O)cc2)CC1`, under setting [2], the inhibition was 22.6%. For `CC(C)(COC(=O)c1cccc(F)c1)NC(=O)c1cc(N)cc(Cl)c1`, the inhibition is, setting by setting: (PRVABC59, Concentration 49.5 uM, Number of replicates 2.0, Standard deviation 1.1247891306000573 %) 3.45%; (PRVABC59, Concentration 99.01 uM, Number of replicates 2.0, Standard deviation 1.4129417390724304 %) 5.8%; (PRVABC59, Concentration 198.0 uM, Number of replicates 2.0, Standard deviation 1.2082537148179389 %) 9%.
